Inconclusive results are not listed. Calls of active or inactive are those of the source. Unless noted, calls come from the whole dose curve; as a rule, active = well fitted cell-killing curve with a large enough effect; inconclusive = small, poorly fitted or top-dose-only effect; inactive = flat fitted curve, though single readings scatter.
Assays:
[1] = Cell Viability - LYMP2-025 (AID 976);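 note: series mostly up to about 92 µM; plate controls were DMSO only for no effect and tetraoctylammonium bromide control for full effect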
Outline: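 Luminescent ATP readout after 24 hr treatment of a human lymphoblastoid line (LYMP2-025, 2500 cells/well, 37 C). Reagent developed 30 min at room temperature; AC50 fitted with the Hill equation.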

[2] = Cell Viability - LYMP2-002 (AID 977);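 note: series mostly up to about 92 µM; compound exposure lasted 24 h at 37 °C; plate controls were DMSO only for no effect and 92 µM tetraoctylammonium bromide for full effect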
Outline: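 Human lymphoblastoid cells (2500/well) in complete medium were preincubated 5 hr at 37 C, then exposed to compounds for 24 hr at 37 C. Intracellular ATP was read by CellTiter-Glo luminescence; AC50 came from Hill-equation concentration-response fits.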

[3] = Cell Viability - LYMP2-006 (AID 978); note: series mostly up to about 92 µM; % is set by controls: 0 for no effect and ±100 for the full control effect; nearly all actives have a fitted effect of over 60% in size
Outline: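 Human lymphoblastoid cells, 2500 per well, were preincubated 5 hr at 37 C, then exposed to compounds for 24 hr at 37 C in complete medium. Viability was read as intracellular ATP by CellTiter-Glo luminescence; AC50 from Hill-equation fits of qHTS concentration-response data.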

[4] = Cell Viability - LYMP2-007 (AID 979);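 note: cells exposed to compound for 24 h before reading; 0% = DMSO only and the negative end = 92 µM tetraoctylammonium bromide; nearly all actives have a fitted effect of over 60% in size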
Outline: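 Measured via luciferase-based ATP quantitation: lymphoblastoid cells, 24 hr compound exposure at 37 C, AC50 from Hill fits.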

[5] = Cell Viability - LYMP2-008 (AID 980); note: % is set by controls: 0 for no effect and ±100 for the full control effect; nearly all actives have a fitted effect of over 60% in size
Outline: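 Measured: ATP-dependent luminescence, proportional to viable cell number, in human lymphoblastoid cells treated 24 hr with compound in complete culture medium. Values are AC50s from Hill-equation modelling of qHTS titrations.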

[6] = Cell Viability - LYMP2-010 (AID 981); note: % is set by controls: 0 for no effect and ±100 for the full control effect; nearly all actives have a fitted effect of over 55% in size
Outline: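 This 24 hr viability screen uses LYMP2-010 lymphoblastoid cells, quantifies ATP via luciferase luminescence, and derives AC50 from Hill fits of qHTS concentration-response data.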

[7] = Cell Viability - LYMP2-012 (AID 982);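 note: cellular ATP by luciferase luminescence where a drop means cytotoxicity; cells exposed to compound for one day before reading; 0% = DMSO only and full loss = 92 µM tetraoctylammonium bromide; nearly all actives have a fitted effect of over 55% in size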
[8] = Cell Viability - LYMP2-014 (AID 983);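 note: series mostly up to about 92 µM; plate controls were DMSO only for no effect and 92 µM tetraoctylammonium bromide for full effect; nearly all actives have a fitted effect of over 50% in size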
Outline: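 Quantitative HTS in lymphoblastoid cells: 24 hr compound exposure, then CellTiter-Glo ATP luminescence. Positive control was tetraoctylammonium bromide, 6.4pM to 92 uM.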

[9] = Cell Viability - LYMP2-016 (AID 984); note: % is set by controls: 0 for no effect and ±100 for the full control effect; nearly all actives have a fitted effect of over 55% in size
Outline: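 Human lymphoblastoid cells (LYMP2-016), 2500/well in complete medium, preincubated 5 hr at 37 C, then compound-treated 24 hr at 37 C. Intracellular ATP read by CellTiter-Glo luminescence after 30 min at room temperature; AC50 from Hill-equation concentration-response fits.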

[10] = Cell Viability - LYMP2-018 (AID 985);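 note: plate controls were DMSO only for no effect and tetraoctylammonium bromide at 92 µM for full effect; nearly all actives have a fitted effect of over 50% in size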
Outline: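 In this qHTS viability assay, cells are treated for 24 hr and cellular ATP is quantified by luciferase-based luminescence, with tetraoctylammonium bromide as positive control.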

[11] = Cell Viability - LYMP2-020 (AID 986);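 note: series mostly up to about 92 µM; plate controls were DMSO only for no effect and tetraoctylammonium bromide at 92 µM for full effect; nearly all actives have a fitted effect of over 55% in size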
Outline: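 Cells at 2500 per well receive a 24 hr compound exposure at 37 C. Viability is measured as ATP-dependent luciferase luminescence, with AC50 modeled from qHTS concentration-response curves.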

[12] = Cell Viability - LYMP2-022 (AID 987)
Outline: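 In this qHTS cytotoxicity screen, compound titrations were incubated 24 hr at 37 C with human lymphoblastoid cells in complete medium. Luciferase-based ATP luminescence provided the viability signal.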

[13] = Cell Viability - LYMP2-024 (AID 988);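 note: plate controls were DMSO only for no effect and 92 µM tetraoctylammonium bromide for full effect; nearly all actives have a fitted effect of over 60% in size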
Outline: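 Cells at 2500 per well received compound for 24 hr after a 5 hr settling period. Viability was scored by CellTiter-Glo luminescence, with AC50 from Hill fits.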

[14] = Cell Viability - LYMP2-026 (AID 989); note: % is set by controls: 0 for no effect and ±100 for the full control effect; nearly all actives have a fitted effect of over 50% in size
Outline: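 Acute toxicity screen in complete culture medium, with 24 hr compound exposure at 37 C. Viability read as cellular ATP via luciferase reaction, with tetraoctylammonium bromide (6.4pM to 92 uM) as positive control.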

[15] = Cell Viability - LYMP1-002 - Assay at 24 hr (AID 993); note: % is set by controls: 0 for no effect and ±100 for the full control effect
Outline: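 Viability was judged from intracellular ATP using a luciferase read-out, following a 24-hour compound incubation at 37 C of lymphoblastoid cells seeded at 2500 per well. Concentration-response data were fitted to the Hill equation for AC50.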

[16] = Cell Viability - LYMP1-002 - Assay at 40 hr (AID 994)
Outline: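 Concentration-dependent ATP loss after 40 hr treatment at 37 C defined toxicity; AC50 values were obtained by fitting the standard Hill equation.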

[17] = qHTS Assay for Identification of Small Molecule Inducers of Hypoxia Response (AID 2120; active = well fitted curve in the direction sought with a large enough effect in the signal ratio, with a control signal flat, not every such curve was filed as active; the % refers to the signal ratio; note: 0% is about no effect)
Outline: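 HRE-bla ME-180, 2500 cells/well, 0.5% dialyzed FBS medium; cpd titration, 17 h 37 degrees C; CCF4 2.5 h RT; Ex 405, Em 460/530 ratio -> %Activity, AC50.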

[18] = molecular target: Estrogen receptor (Homo sapiens) (UniProt P03372); test: qHTS assay for small molecule antagonists of estrogen receptor alpha signaling (AID 588513; active = well fitted curve in the direction sought with a large enough effect in the signal ratio, with a control signal flat, not every such curve was filed as active; the % refers to the signal ratio; note: % is set by controls: 0 for no effect and ±100 for the full control effect)
Sequence of Estrogen receptor (Homo sapiens) (P03372 whole entry, looked up): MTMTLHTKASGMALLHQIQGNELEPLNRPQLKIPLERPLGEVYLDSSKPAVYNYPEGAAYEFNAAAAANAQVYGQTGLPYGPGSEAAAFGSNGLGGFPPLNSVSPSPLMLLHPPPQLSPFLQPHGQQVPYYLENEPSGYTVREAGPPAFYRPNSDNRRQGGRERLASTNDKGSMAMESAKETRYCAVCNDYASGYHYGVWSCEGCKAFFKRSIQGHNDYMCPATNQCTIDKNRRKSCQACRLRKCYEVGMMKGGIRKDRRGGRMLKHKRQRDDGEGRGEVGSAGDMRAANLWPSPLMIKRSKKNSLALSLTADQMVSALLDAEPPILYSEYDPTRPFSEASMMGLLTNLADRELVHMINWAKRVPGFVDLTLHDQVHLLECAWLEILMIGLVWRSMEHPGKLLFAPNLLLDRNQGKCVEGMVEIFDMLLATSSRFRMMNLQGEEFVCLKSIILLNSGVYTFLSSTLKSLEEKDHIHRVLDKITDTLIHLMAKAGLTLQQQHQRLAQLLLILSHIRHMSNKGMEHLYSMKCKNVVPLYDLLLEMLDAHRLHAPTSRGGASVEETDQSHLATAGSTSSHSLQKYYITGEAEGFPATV
Outline: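 ER-alpha-UAS-bla GripTite HEK 293 cells in medium with 2% charcoal/dextran-treated FBS were preincubated 4 h at 37 C, dosed with compound (1:2 titration), stimulated with 0.5nM 17-beta-estradiol for 18 h, then read by CCF4 beta-lactamase fluorescence.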

[19] = molecular target: Estrogen receptor (Homo sapiens) (UniProt P03372); test: qHTS assay for small molecule agonists of estrogen receptor alpha signaling (AID 588514; calls by dose curve;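 note: 0% = vehicle only and 100% = reference agonist; nearly all actives have a fitted effect of over 70% in size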)
Outline: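 Fluorescence from CCF4 cleavage reports ER-alpha-driven beta-lactamase expression in HEK 293 cells treated 18 hrs at 37 C. Data normalized to 17-beta-estradiol (20 nM) and DMSO, fitted to Hill equation.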

[20] = molecular target: Androgen receptor (Homo sapiens) (UniProt P10275); test: qHTS assay for small molecule agonists of androgen receptor signaling (AID 588515; active = well fitted curve in the direction sought with a large enough effect in the signal ratio, with a control signal flat; the % refers to the signal ratio; note: % is set by controls: 0 for no effect and ±100 for the full control effect); details: AR-UAS-bla HEK293, beta-lactamase ratio, agonist 16 h; stronger effect = higher value
Sequence of Androgen receptor (Homo sapiens) (P10275 whole entry, looked up): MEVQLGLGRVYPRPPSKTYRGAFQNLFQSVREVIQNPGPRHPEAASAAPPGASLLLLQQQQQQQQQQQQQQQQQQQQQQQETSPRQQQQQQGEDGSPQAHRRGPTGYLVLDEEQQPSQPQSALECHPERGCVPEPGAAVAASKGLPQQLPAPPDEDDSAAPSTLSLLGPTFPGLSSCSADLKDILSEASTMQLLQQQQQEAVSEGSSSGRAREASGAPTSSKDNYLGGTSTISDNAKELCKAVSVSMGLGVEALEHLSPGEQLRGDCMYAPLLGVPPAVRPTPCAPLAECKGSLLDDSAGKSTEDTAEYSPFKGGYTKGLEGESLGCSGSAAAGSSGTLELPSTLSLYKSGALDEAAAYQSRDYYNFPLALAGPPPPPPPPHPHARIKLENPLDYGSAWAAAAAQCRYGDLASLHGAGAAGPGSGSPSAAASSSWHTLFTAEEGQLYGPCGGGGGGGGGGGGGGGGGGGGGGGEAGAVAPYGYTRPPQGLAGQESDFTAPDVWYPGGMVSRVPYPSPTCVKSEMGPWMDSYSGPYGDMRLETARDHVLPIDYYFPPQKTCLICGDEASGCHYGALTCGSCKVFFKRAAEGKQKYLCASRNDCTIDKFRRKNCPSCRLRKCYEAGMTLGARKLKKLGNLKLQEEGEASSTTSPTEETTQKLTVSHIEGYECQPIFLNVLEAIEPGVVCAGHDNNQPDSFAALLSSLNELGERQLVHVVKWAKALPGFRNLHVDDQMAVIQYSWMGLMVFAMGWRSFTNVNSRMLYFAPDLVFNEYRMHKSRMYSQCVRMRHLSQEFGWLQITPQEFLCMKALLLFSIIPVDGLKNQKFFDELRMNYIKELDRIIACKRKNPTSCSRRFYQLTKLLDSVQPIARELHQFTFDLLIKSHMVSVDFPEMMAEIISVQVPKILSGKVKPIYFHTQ
Outline: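 Stimulation of an AR-responsive β-lactamase reporter in GripTite HEK293 cells was measured after 16 h compound exposure at 37 °C, via CCF4 fluorescence after 2 h RT. EC50 from Hill fits, normalized to R1881 at 30 nM.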

C=C(C)C(=O)OCC(C)C
inactive: Potency [1] | Potency [2] | Potency [3] | Potency [4] | Potency [5] | Potency [6] | Potency [7] | Potency [8] | Potency [9] | Potency [10] | Potency [11] | Potency [12] | Potency [13] | outcome [14] | Potency [15] | Potency [16] | outcome [17] | outcome [18] | Potency [19]

OC1CCCC1
inactive: Potency [1] | Potency [2] | Potency [3] | Potency [4] | Potency [5] | Potency [6] | Potency [7] | Potency [8] | Potency [9] | Potency [10] | Potency [11] | Potency [12] | Potency [13] | outcome [14] | Potency [15] | Potency [16] | outcome [17] | outcome [18] | Potency [19]

ClCCl
inactive: Potency [1] | Potency [2] | Potency [3] | Potency [4] | Potency [5] | Potency [6] | Potency [7] | Potency [8] | Potency [9] | Potency [10] | Potency [11] | Potency [12] | Potency [13] | outcome [14] | Potency [15] | outcome [17] | outcome [18] | Potency [19] | activation [20] 2.05%

Cc1ccc(S(=O)(=O)NC2CCCCC2)cc1
inactive: Potency [1] | Potency [2] | Potency [3] | Potency [4] | Potency [5] | Potency [6] | Potency [7] | Potency [8] | Potency [9] | Potency [10] | Potency [11] | Potency [12] | Potency [13] | outcome [14] | Potency [15] | Potency [16] | outcome [17] | outcome [18] | Potency [19]

Cc1ccc2ccccc2c1[N+](=O)[O-]
inactive: Potency [1] | Potency [2] | Potency [3] | Potency [4] | Potency [5] | Potency [6] | Potency [7] | Potency [8] | Potency [9] | Potency [10] | Potency [11] | Potency [12] | Potency [13] | outcome [14] | Potency [15] | outcome [17] | outcome [18] | Potency [19]

CC(C)c1ccccc1
inactive: Potency [1] | Potency [2] | Potency [3] | Potency [4] | Potency [5] | Potency [6] | Potency [7] | Potency [8] | Potency [10] | Potency [11] | Potency [12] | outcome [14] | Potency [15] | Potency [16] | outcome [17] | outcome [18] | Potency [19] | activation [20] -0.119%

Cc1ccco1
inactive: Potency [1] | Potency [2] | Potency [3] | Potency [4] | Potency [5] | Potency [6] | Potency [7] | Potency [8] | Potency [9] | Potency [10] | Potency [11] | Potency [12] | Potency [13] | outcome [14] | Potency [15] | Potency [16] | outcome [17] | outcome [18] | Potency [19]

CCCCC(=O)N(C)C
inactive: Potency [1] | Potency [2] | Potency [3] | Potency [4] | Potency [5] | Potency [6] | Potency [7] | Potency [8] | Potency [9] | Potency [10] | Potency [11] | Potency [12] | Potency [13] | outcome [14] | Potency [15] | Potency [16] | outcome [17] | outcome [18] | Potency [19]

CC(=O)OCc1ccco1
inactive: Potency [1] | Potency [2] | Potency [3] | Potency [4] | Potency [5] | Potency [6] | Potency [7] | Potency [8] | Potency [9] | Potency [10] | Potency [11] | Potency [12] | Potency [13] | outcome [14] | Potency [15] | Potency [16] | outcome [17] | outcome [18] | Potency [19]

Nc1ccc(Cl)cc1[N+](=O)[O-]
inactive: Potency [1] | Potency [2] | Potency [3] | Potency [4] | Potency [5] | Potency [6] | Potency [7] | Potency [8] | Potency [9] | Potency [10] | Potency [11] | Potency [12] | outcome [14] | Potency [15] | outcome [17] | outcome [18] | Potency [19] | activation [20] 7.43%

O=C1NC(=O)c2cc([N+](=O)[O-])ccc21
inactive: Potency [1] | Potency [2] | Potency [3] | Potency [4] | Potency [5] | Potency [6] | Potency [7] | Potency [9] | Potency [10] | Potency [11] | Potency [12] | Potency [13] | outcome [14] | Potency [15] | Potency [16] | outcome [17] | outcome [18] | Potency [19] | activation [20] -13.5%

BrC(Br)C(Br)Br
inactive: Potency [1] | Potency [2] | Potency [3] | Potency [4] | Potency [6] | Potency [7] | Potency [8] | Potency [9] | Potency [10] | Potency [11] | Potency [12] | Potency [13] | outcome [14] | Potency [15] | Potency [16] | outcome [17] | outcome [18] | Potency [19] | activation [20] 2.87%

CC(=O)Nc1ccc(N)cc1
inactive: Potency [1] | Potency [2] | Potency [3] | Potency [5] | Potency [6] | Potency [7] | Potency [9] | Potency [10] | Potency [11] | Potency [12] | Potency [13] | outcome [14] | Potency [15] | Potency [16] | outcome [17] | outcome [18] | Potency [19] | activation [20] -10.4%

Cc1ccc(C)cc1
inactive: Potency [1] | Potency [2] | Potency [3] | Potency [4] | Potency [5] | Potency [6] | Potency [7] | Potency [8] | Potency [9] | Potency [10] | Potency [11] | Potency [12] | Potency [13] | outcome [14] | Potency [15] | Potency [16] | outcome [17] | outcome [18] | Potency [19] | activation [20] 10.6%

CC(C)(O)CCC(C)(C)O
inactive: Potency [2] | Potency [3] | Potency [5] | Potency [6] | Potency [7] | Potency [8] | Potency [9] | Potency [10] | Potency [11] | Potency [12] | Potency [13] | outcome [14] | Potency [15] | Potency [16] | outcome [17] | outcome [18] | Potency [19] | activation [20] -1.56%

Cc1ccc(N(C)C)cc1
inactive: Potency [1] | Potency [2] | Potency [3] | Potency [4] | Potency [5] | Potency [6] | Potency [7] | Potency [8] | Potency [9] | Potency [10] | Potency [11] | Potency [12] | Potency [13] | outcome [14] | Potency [16] | outcome [17] | outcome [18] | Potency [19] | activation [20] 15.4%
